89 molecules from PubChem BioAssay AID463173 (ICCB-Longwood Screening Facility, Harvard Medical School, 2010) can be followed below.

Structures are written as SMILES. The whole screen tested about 52,000 compounds, of which about 4,300 (8.3%) were called active. No stated cut-off is given here; in the data, active means survival mostly below about 52% (no sharp cut-off); inactive means mostly above about 56%. Shown is part of a subset that was picked to be rich in actives.

In the experiment the test system is DeltatarO mutant. Kind of experiment: growth inhibition of S. aureus wild type versus tarO mutant, primary screen, teichoic acid synthesis inhibitors, RN4220, OD600 (AID 463173). The note with it: OD600, 18 h, stronger effect = lower value, screened at 18.75 µg/mL (by protocol).
In the case of `Cc1ccccc1OCC(O)Cn1c(=N)n(CCN2CCCCC2)c2ccccc21` (centres undefined), the survival was 71% (inactive).

Regarding `CCOc1ccc(CCNC(=O)c2cnc3sc(N(CC)CC)nn3c2=O)cc1OCC`, the survival was 122% (inactive).

For `CC(C)c1ccc(CNc2nc(-c3ccco3)nn2C(=O)c2ccc([N+](=O)[O-])cc2)cc1`, the survival was 79% (inactive).

Take `CC1CCc2nc3ncn(Cc4ccccc4F)c(=O)c3cc2C1` (centres undefined): the survival is 66% (inactive).

As to `Cc1cccc2c1-c1sc(C(=O)NCc3ccccc3Cl)cc1CO2`, the survival was 55% (inactive).

With `Cc1cc2c(cc1C)C(C)CC(C)(C)N2` (centres undefined), the survival is 94% (inactive).

`CCC(=O)N(c1nnc(-c2cc(OC)c(OC)c(OC)c2)s1)C1CCCC1`: the survival was 65% (inactive).

`O=C(Nc1cc(Cl)cc(Cl)c1)c1ccc(F)c(S(=O)(=O)N2CCCC2)c1`: the survival was 78% (inactive).

Take `O=C1COc2ccccc2N1Cc1c(F)cccc1Cl`: the survival was 79% (inactive).

For `COc1ccc2[nH]cc(CCN=C(NC(=O)c3ccccc3F)Nc3nc(C)cc(C)n3)c2c1`, the survival was 99% (inactive).

Take `O=S(=O)(c1ccc(C2CCCCC2)cc1)N1CCN(c2ccc(Cl)c(Cl)c2)CC1`: the survival was 54% (active).

Turning to `Cc1ccc(OC(=O)c2cc(-c3ccc(Cl)cc3)on2)c(C)c1`, the survival is 92% (inactive).

For the molecule `COc1ccc(C(=O)N2CCC(C(=O)O)CC2)cc1`, the survival is 97% (inactive).

Take `Cn1ccc2c(OCC(=O)Nc3ccc(OC(F)(F)F)cc3)cccc2c1=O`: the survival was 95% (inactive).

`Cc1nc2c(C(=O)NCCc3ccccc3)c[nH]n2c(=O)c1Cc1ccc(F)cc1Cl`: the survival was -16% (active).

Take `CCOc1ccc2nc(NCCNC(=O)Nc3cccc(Cl)c3)c(C#N)cc2c1`: the survival is 82% (inactive).

Take `Cc1ccc(C)c(NC(=O)c2ccc(=O)n(Cc3ccc(F)cc3)c2)c1`: the survival is 94% (inactive).

Regarding `CCOc1ccc(CCNC(=O)c2ccc3c(c2)c(C)c(C)n3Cc2ccccc2)cc1OCC`, the survival was 83% (inactive).

On to `CCOc1ccc(C=Nc2ccc3c(c2)ncn3C)cc1`, for which the survival is 96% (inactive).

Turning to `CCOC(=O)C1CCN(C(=O)c2nn(-c3ccc(OC)c(Cl)c3)c(=O)c3c2c2ccccc2n3C)CC1`, the survival was 76% (inactive).

Consider `Cc1ccc(-c2nnc(SCC(=O)NCCC(C)C)nc2-c2ccc(C)cc2)cc1`, for which the survival was 104% (inactive).

On to `Cc1nc2ccn(Cc3cccs3)c(=O)c2cc1C(=O)Nc1ccccc1`, for which the survival is 84% (inactive).

Take `Cc1ccc(-c2nc(S(=O)(=O)c3ccc(C)cc3)c(SCC(=O)NC3CCCCC3)o2)cc1`: the survival was 51% (inactive).

For `CCOC(=O)c1c(NC(=O)/C=C/c2ccc(OCC)c(OC)c2)sc2c1CCC2`, the survival is 56% (inactive).

With `Cc1ccn2cc(-c3ccc(C)c(NS(=O)(=O)c4ccc(Cl)cc4)c3)nc2c1`, the survival was 43% (active).

Take `COc1cc(C(=O)OCc2cc(=O)n3nc(C(C)C)sc3n2)cc(OC)c1OC`: the survival is 99% (inactive).

For `COc1ccc(/C=C(\NC(=O)c2ccccc2)C(N)=O)cc1`, the survival was 79% (inactive).

With `Cc1ccc(C)c(N2CCN(C(=O)CN3C(=O)COc4ccc(S(=O)(=O)N5CCCC5)cc43)CC2)c1`, the survival was 85% (inactive).

Turning to `Cc1ccc(NC(=O)c2sc3nc(-c4cc5ccccc5oc4=O)[nH]c(=O)c3c2C)c(C)c1`, the survival is 39% (active).

On to `CCc1ccccc1NC(=O)c1cc2c(Cl)nc3ccccc3c2s1`, for which the survival was 42% (active).

In the case of `CCN(CC)C(=O)Cn1c(=O)n(-c2ccc(Cl)cc2)c(=O)c2c3c(sc21)CCCCC3`, the survival was 89% (inactive).

Take `CCN(CC)c1nc2c(S(=O)(=O)c3cccc(Cl)c3)nnn2c2ccsc12`: the survival was 62% (inactive).

On to `O=C(CN(c1ccc2c(c1)OCCO2)S(=O)(=O)c1ccccc1)NC1CC1`, for which the survival was 75% (inactive).

Consider `COc1ccccc1N1CCN(C(=O)CCn2cnc3onc(-c4ccc(F)cc4)c3c2=O)CC1`, for which the survival is 66% (inactive).

With `CCC(CC)c1nn2c(=O)cc(COc3ccc(NC(=O)c4ccccc4C)cc3)nc2s1`, the survival was 81% (inactive).

For the molecule `Cc1ccc2c(c1)-c1ncc(C(=O)c3ccccc3O)cc1CO2`, the survival was 3% (active).

Take `COc1cc(C(=O)N2CCN(CCc3ccccn3)CC2)cc(OC)c1OC`: the survival is 66% (inactive).

For the molecule `O=C(NC1CCCC1)c1ccc2c(c1)OCO2`, the survival was 69% (inactive).

For `COc1cc(NC(=O)CCN2CCN(c3ccccc3)CC2)cc(OC)c1`, the survival was 150% (inactive).

On to `CC(C)n1c(SCc2ccccc2)nnc1C1CCCN(CC(N)=O)C1` (centres undefined), for which the survival was 96% (inactive).

Consider `CCC(Oc1ccccc1-c1nnc(-c2ccccc2)o1)C(=O)Nc1ccc(C(C)=O)cc1` (centres undefined), for which the survival was 112% (inactive).

As to `CC(C)(C)c1ccc(Cn2c(=N)n(CC(O)c3ccco3)c3ccccc32)cc1` (centres undefined), the survival was 5% (active).

In the case of `CCOc1ccc2c(c1)NC(c1cccs1)=NC(c1ccc(F)cc1)=N2`, the survival is 50% (inactive).

Consider `Cc1cc(C)c2c(-n3cccc3)c(C(=O)NCc3cccc(F)c3)sc2n1`, for which the survival was 66% (inactive).

As to `CCCCN1C(=O)C(O)(CC(=O)c2ccc(C)cc2C)c2cc(Br)ccc21` (centres undefined), the survival is 11% (active).

Turning to `COc1ccc(CC(=O)N2CC(=O)Nc3ccc(Br)cc3C2c2ccc(F)cc2)cc1OC` (centres undefined), the survival was 175% (inactive).

Regarding `CCCOc1cccc(C(=O)Nc2cccc(NC(=O)c3ccc(Cl)cc3Cl)c2)c1`, the survival is 88% (inactive).

Take `Cc1nc(-c2ccc(C)c(N3CCN(C(=O)Nc4cccc(Cl)c4C)CC3)c2)no1`: the survival is 88% (inactive).

As for `CCN1CCN(C(=O)c2cnn(-c3ccc(F)cc3F)c2C2CCN(C(=O)OC(C)(C)C)CC2)CC1`, the survival is 86% (inactive).

Consider `CN(Cc1ccccc1)C1CCNCC1`, for which the survival was 90% (inactive).

As to `CC1CCN(S(=O)(=O)c2ccc3c(ccc(=O)n3CC(=O)NCc3ccc(Cl)cc3)c2)CC1`, the survival was 75% (inactive).

In the case of `O=C(NCCc1ccc(Cl)cc1)c1ccc2c(c1)N(Cc1cccc(Cl)c1)C(=O)c1ccccc1S2(=O)=O`, the survival is 117% (inactive).

On to `O=C(NCCCN1CCN(c2ccccc2F)CC1)c1cc2c(s1)-c1ccccc1OC2`, for which the survival was 11% (active).

`N#CC1=C(N)C(C#N)(C#N)C(c2ccccc2)C2CCCC=C12` (centres undefined): the survival was 97% (inactive).

Regarding `Cc1ccc(N2CC(C(=O)NCc3nnnn3-c3ccc(C)c(C)c3)CC2=O)cc1` (centres undefined), the survival was 69% (inactive).

In the case of `Cc1cccc(Cn2c(SCc3ccc(C(=O)NC4CCCC4)cc3)nc3ccncc32)c1`, the survival is 54% (active).

For `O=C(C1CCN(c2ncnc3c2nc2n3CCCCC2)CC1)N1CCN(c2ccc(F)cc2)CC1`, the survival was -1% (active).

Regarding `COCCN1C(=O)c2[nH]nc(-c3cc(C)ccc3O)c2C1c1ccc(C(C)C)cc1` (centres undefined), the survival is 1% (active).

For `CCN(c1ccc(OC)cc1)S(=O)(=O)c1ccc2[nH]c3c(c2c1)CCCCC3`, the survival was 80% (inactive).

With `CCOC(=O)c1c(NC(=O)c2ccc(C)cc2)sc2c1CCCCC2`, the survival was -2% (active).

As for `COc1ccccc1C(=O)NCC(c1ccc(N(C)C)cc1)N1CCc2ccccc21` (centres undefined), the survival is 46% (active).

Consider `COC(=O)CSc1nc2sc3c(c2c(=O)n1Cc1ccccc1)CCC(C(C)(C)C)C3` (centres undefined), for which the survival is 66% (inactive).

Regarding `COc1ccccc1CNC(=O)C1CCN(S(=O)(=O)c2c(C)noc2/C=C/c2cccs2)CC1`, the survival was 59% (inactive).

Take `COc1ccccc1CNC(=O)C(NS(=O)(=O)c1ccc2c(c1)CCN2C(C)=O)C(C)C` (centres undefined): the survival was 79% (inactive).

In the case of `COc1ccc(-c2nc3cc(C(C)C)ccc3o2)cc1NC(=O)c1ccc(C)c(Cl)c1`, the survival is 21% (active).

In the case of `Cc1cccc(CCNC(=O)c2ccc(CSCc3cccc(Cl)c3)o2)c1`, the survival was 70% (inactive).

With `Cc1ccc(Cn2ccn(CC(=O)Nc3c(C)cc(C)cc3C)c(=O)c2=O)cc1`, the survival was 47% (inactive).

For the molecule `CCOc1cc(C2C(C(=O)OC)=C(C)NC3=C2C(=O)c2ccccc23)ccc1O` (centres undefined), the survival was 31% (active).

Turning to `COc1ccc(-c2nn(C)c3sc(C(=O)N4CCN(c5cccc(Cl)c5)CC4)cc23)cc1OC`, the survival is 54% (active).

As for `COC(=O)C1=C(C)NC2=C(C(=O)c3ccccc32)C1c1cc2c(cc1Cl)OCO2` (centres undefined), the survival was 82% (inactive).

Consider `COc1ccc(OC)c(CCNC(=O)c2cnn(-c3ccccc3)c2C2CCN(C(=O)OC(C)(C)C)CC2)c1`, for which the survival is 73% (inactive).

Turning to `CCOc1ccc(-c2nonc2NC(=O)c2ccccc2C)cc1`, the survival is 107% (inactive).

Consider `COC(=O)c1ccccc1NC(=O)CCc1c(C)nc2cc(-c3ccc(Cl)cc3)nn2c1C`, for which the survival was 41% (active).

Consider `CCOC(=O)c1ccc(NC(=O)C2(S(=O)(=O)c3ccc(Cl)cc3)CC2)cc1`, for which the survival was 75% (inactive).

`Nc1nnc(CSCc2ccccc2)s1`: the survival is 109% (inactive).

Regarding `CN(C)c1ccc(C(CNC(=O)c2ccccc2Cl)N2CCCC2)cc1` (centres undefined), the survival is 81% (inactive).

`CSc1ccc(CCNC(=O)c2c(C)oc3ncn(C)c(=O)c23)cc1`: the survival is -2% (active).

For `COc1ccc2oc(-c3ccc(C)c(NC(=O)c4sc5ccccc5c4Cl)c3)nc2c1`, the survival was 48% (active).

On to `COC(=O)c1ccccc1NC(=O)c1ccc2c(Cl)c3c(nc2c1)CCCC3`, for which the survival is 80% (inactive).

`CC(=O)Nc1ccc(-n2cc3c(c2-c2ccc(C)cc2)c(=O)n(C)c(=O)n3C)cc1`: the survival was 92% (inactive).

As for `Cc1cc(N2CCC(C)CC2)nc2ccc(NC(=O)Cc3c(F)cccc3Cl)cc12`, the survival was 56% (inactive).

In the case of `COCCNC(=O)C1CCN(S(=O)(=O)c2ccc3c(c2)CCCN3C(C)=O)CC1`, the survival is 85% (inactive).

For the molecule `COc1ccc(CNC(=O)CCC2N=C3c4ccccc4N=C(SCc4ccc(F)cc4)N3C2=O)cc1` (centres undefined), the survival is 83% (inactive).

Regarding `C=C(C)CSc1nc(-c2ccccc2)cc(-c2ccc(OC)cc2)c1C#N`, the survival is 57% (inactive).

In the case of `COc1cccc(OCCSc2nc3ccccc3n2CC(=O)N2CCOCC2)c1`, the survival was 44% (active).

Turning to `Cc1cc(C)c(NC(=O)CN2C(=O)CCSc3ccc(S(=O)(=O)N4CCCC4)cc32)c(C)c1`, the survival is 84% (inactive).

For `O=C(CCCCCn1c(=O)[nH]c2ccsc2c1=O)NCc1ccccc1`, the survival was 89% (inactive).

On to `O=C(NCc1cccc(F)c1)c1ccc(CS(=O)c2ccccc2Cl)o1` (centres undefined), for which the survival was 68% (inactive).

For the molecule `CCC(=O)N1CCc2cc(CNC(=O)c3ccc(F)cc3)ccc21`, the survival was 73% (inactive).
